Assay outcomes (PubChem)
MIN6 prolif: inducers of beta-cell replication in MIN6 cells. MIN6 cells proliferation, ATPlite luminescence, 48 h; cells starved in 0.2% serum; 100% = growth in 10% serum. proliferation, % at 10 µM. hit rate 0.29% among 330,000. AID 2380;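 active means compounds whose signal lies at least 3.5 SD above the mean of all wells on their plate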
TAG inh: reduces triacylglycerol accumulation in H9c2 cells. inhibition, % at 12.5 µM. AID 651582. Nile Red lipid (TAG) fluorescence; cells loaded with 200 µM oleic acid. hit rate 0.66% among 230,000;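 active means pattern-corrected inhibition of lipid staining of at least 50% with the nuclear-stain viability signal not falling by more than 50%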
CHT block: human CHT choline transport inhibition; Q9GZV3; CHT-expressing cells, membrane potential dye, choline response; hits give low values; B-score at 10 µM; hit rate 0.86% among 310,000; AID 488975;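 active means B-score over 3 SD under the library average, and starting fluorescence ratio not unusually high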;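 further: choline stimulus applied at its EC90 after an EC20 pre-addition; B-score computed on integrated fluorescence ratio after choline addition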
Target sequence (Q9GZV3 whole entry, looked up): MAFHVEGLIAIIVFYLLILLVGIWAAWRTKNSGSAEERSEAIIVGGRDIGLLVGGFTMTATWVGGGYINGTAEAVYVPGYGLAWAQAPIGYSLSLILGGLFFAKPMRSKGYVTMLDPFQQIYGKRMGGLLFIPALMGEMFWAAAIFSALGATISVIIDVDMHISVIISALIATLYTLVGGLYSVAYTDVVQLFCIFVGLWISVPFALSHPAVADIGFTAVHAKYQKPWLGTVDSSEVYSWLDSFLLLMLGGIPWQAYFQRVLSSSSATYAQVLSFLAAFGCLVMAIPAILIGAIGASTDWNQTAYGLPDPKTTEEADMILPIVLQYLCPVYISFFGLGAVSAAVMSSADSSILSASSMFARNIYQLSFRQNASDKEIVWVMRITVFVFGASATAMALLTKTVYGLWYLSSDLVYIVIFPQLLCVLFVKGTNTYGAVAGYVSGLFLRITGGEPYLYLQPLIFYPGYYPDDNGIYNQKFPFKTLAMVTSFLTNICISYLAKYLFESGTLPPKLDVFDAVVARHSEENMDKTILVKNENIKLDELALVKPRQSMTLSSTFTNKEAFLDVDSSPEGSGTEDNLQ
CHT PAM: human CHT allosteric activation. CHT-expressing cells, membrane potential dye, choline EC20; hits give high values; LV-AA mutant CHT in HEK293 cells. AID 488977. B-score at 10 µM. hit rate 0.49% among 310,000;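 active means initial fluorescence not abnormally high and integrated response B-score, plate-corrected, over 3 SD above library mean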
CHT block conf: human CHT inhibition, confirmatory screen; shares compounds with CHT block; CHT-expressing cells, choline membrane potential dye; LV-to-AA substituted CHT, HEK293 cells; CHT activity remaining % of control (hits give low values), % at 10 µM; hit rate 70% among 2,400;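 active means choline transporter activity left, mean of duplicates at 10 µM, below buffer-only control mean minus 3 SD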;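 further: depolarization triggered by choline at its EC90 following an EC20 pre-addition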
HEK293 CHT ctr: counter-screen for CHT inhibitors: effect in parental HEK293 cells; AID 493222; hit rate 4% among 2,400; membrane potential ratio readout (active if shifted either direction beyond buffer ±3SD; no single direction) at 10 µM; shares compounds with CHT block; membrane potential dye, choline response; active = decrease or increase beyond buffer ±3SD;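 further: parental cells lack the transporter so any hit is non-specific; ratio is peak minus trough fluorescence over baseline after EC90 choline challenge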
A number is an active result; n = inactive; x = not tested or not shown. Hits are enriched below; roughly 1.7% of the tested compounds scored in any of these assays.

SMILES | MIN6 prolif | TAG inh | CHT block | CHT PAM | CHT block conf | HEK293 CHT ctr
Cc1ccc(-n2c(O)c(/C=N/Nc3ccc(S(=O)(=O)N4CCOCC4)cc3[N+](=O)[O-])c3ccccc3c2=O)c(C)c1 | n | x | -5.09 | n | 27.2% | n
O=C(NC(=S)N1CCN(c2ccccn2)CC1)c1ccccc1 | n | x | -8.2 | n | n | n
N#C/C(=C\c1c(N2CCCCCC2)nc2ccccn2c1=O)C(=O)NC1CCS(=O)(=O)C1 (centres undefined) | n | x | n | n | x | x
CCN(CC)CCNC(=O)COc1ccc(OC)cc1 | n | n | n | n | x | x
CC(NCCC(Cc1ccccc1)c1ccco1)c1ccccc1 (centres undefined) | n | n | n | n | x | x
O=C(Nc1ccccc1)N1CCCC(c2nc(-c3ccc(F)cc3)no2)C1 (centres undefined) | n | n | -5.9 | n | n | n
Cc1ccc(C)c(C(=O)COc2ncnc3ccccc23)c1 | n | n | -5.2 | n | 42% | n
Cc1ccc(S(=O)(=O)Oc2cccc(/C=N/Nc3ccc(C(=O)O)cc3)c2)cc1 | n | n | n | n | x | x
CCC1NC(=O)c2cccnc2-n2c1nc1cc(F)ccc1c2=O (centres undefined) | x | n | x | x | x | x
NC(=O)COC(=O)c1ccc(Cl)c(S(=O)(=O)N2CCN(c3ccc(F)cc3)CC2)c1 | n | n | -7.1 | n | 59% | n
COc1ccc(-c2sc3cc(OC)c(OC)cc3c2-c2ccc(O)cc2)cc1 | n | n | x | x | x | x
CCN(Cc1ccc2c(c1)OCO2)C(=O)/C=C/c1cccc(Br)c1 | n | x | n | n | x | x
CS(=O)(=O)N1CCc2cc(S(=O)(=O)N3CCCCC3)ccc21 | n | n | -7.45 | n | n | n
COc1cc(CNc2ccc(N3CCCCC3)cc2)ccc1OCC(=O)NC(C)(C)C | n | n | -9.9 | n | 47% | n
CC1=NC(C)(C)Cc2ccccc21 | n | n | -10 | n | 20% | n
Cc1cc2[nH]c3ccccc3c2c(C)n1 | n | x | -7.27 | n | 33.7% | n
Cc1ccc(S(=O)(=O)Oc2cccc(/C=N/n3cnnc3)c2)cc1 | n | x | -10 | n | 56% | n
CCOC(=O)COc1ccc(S(=O)(=O)NCc2ccco2)cc1 | n | x | -7.61 | n | n | n
Cc1cccc(C(=O)NC(=S)NNC(=O)Cc2ccccc2)c1 | n | n | -6.7 | n | 52% | n
Cc1ccc(OCC(=O)NC(=S)Nc2ccccn2)c(Br)c1 | n | n | n | n | x | x
Nc1ncnc2c1ncn2[C@@H]1O[C@H](CNC(=O)[C@H](N)Cc2cscn2)[C@@H](O)[C@H]1O | x | n | x | x | x | x
Cc1nn(-c2ccccc2)c(C)c1NC(=O)COc1cc(F)ccc1[N+](=O)[O-] | n | n | x | x | x | x
CN(C)C(/C=C/Nc1ccc(F)cc1)=C(C#N)C#N | n | x | n | n | x | x
CC(C)[C@H](NC(=O)c1ccccc1Br)C(=O)OCc1nc2ccsc2c(=O)[nH]1 | n | n | n | n | x | x
CCN1C=C(C(=O)c2ccccc2)C(=O)CC1 | x | n | x | x | x | x
SMILES | MIN6 prolif | TAG inh | CHT block | CHT PAM | CHT block conf | HEK293 CHT ctr
COCCCNC(=S)Nc1ccc(CC(=O)O)cc1 | n | x | n | n | x | x
Cn1c(-c2sc3ccccc3c2Cl)n[nH]c1=S | n | n | -5.06 | n | 50.1% | n
Cc1cc(C)c(NS(=O)(=O)c2ccc3c(c2)NC(=O)CCS3)c(C)c1 | n | x | n | n | x | x
CCC(Oc1ccc(C)cc1)C(=O)Nc1ccc(S(=O)(=O)Nc2nccs2)cc1 (centres undefined) | n | x | -6.5 | n | 40% | n
CCCCN(C)C(=O)CCC(=O)Nc1ccc2nc(N3CCN(C)CC3)cc(C)c2c1 | n | n | n | n | x | x
CCNC(=O)/C(C#N)=C/c1c(N2CCN(c3ccccc3)CC2)nc2c(C)cccn2c1=O | n | x | n | n | x | x
O=C(Nc1ccc(F)c(Cl)c1)c1cccnc1 | n | n | -6.1 | n | n | n
COc1cccc(C(=O)OCC(=O)Nc2cc(C)c(C)cc2[N+](=O)[O-])c1 | n | x | n | n | x | x
O=C(NCc1ccc2c(c1)OCO2)c1ccc(COc2cc(Cl)ccc2Cl)o1 | n | x | -5.1 | n | n | n
CCCCN(CCCC)CCNC(=O)c1cn(C)c2ccc(S(=O)(=O)N(C)C3CCCCC3)cc2c1=O | n | x | -6.93 | n | 31.9% | n
CC(C)=CCc1c(O)cc2oc3c(CC=C(C)C)c(O)c(O)c(CC=C(C)C)c3c(=O)c2c1O | n | x | -6.51 | n | n | n
CCOCCCNS(=O)(=O)c1ccc(NC(=O)c2ccc([N+](=O)[O-])cc2Cl)cc1 | n | x | -10.3 | n | -5.7% | n
Cc1cc(N=Nc2ccccc2)c(NCC(O)C(O)C(O)CO)cc1C (centres undefined) | n | n | -10.6 | n | 30.0% | n
CCC1CCCCN1CCCNC(=O)c1cn(CC)c2ccc(S(=O)(=O)N(C)C3CCCCC3)cc2c1=O (centres undefined) | n | x | -8.28 | n | 50.1% | 2.82
CC(C)(C)NC(=O)C(c1ccncc1)N(C(=O)Cn1nnc(-c2ccc(F)cc2)n1)c1cccc(F)c1 (centres undefined) | n | x | n | n | x | x
Cc1ccc(NC(=O)C2CCCN2C(=O)OC(C)(C)C)cc1C (centres undefined) | n | n | n | n | x | x
CC(C)(C)c1ccc(NC(=O)COC(=O)c2ccc(NS(=O)(=O)c3ccc(F)c(F)c3)cc2)cc1 | n | x | n | n | x | x
CC(O)(CC(=O)CC(=O)c1ccccc1)c1ccccc1 (centres undefined) | x | n | x | x | x | x
Cc1ccc(S(=O)(=O)Nc2nc3ccccc3nc2NCc2ccco2)cc1C | n | n | -5 | n | n | n
COc1ccc(CCNC(=O)CCS(=O)(=O)c2ccc3nc(C)sc3c2)cc1OC | n | n | n | n | x | x
CCOC(=O)C(CC(=O)c1ccccc1)CC(=O)c1ccccc1 | n | x | n | n | x | x
CC(C)=CCN1CCN(Cc2nc(-c3ccc(F)cc3)cs2)CC1CCO (centres undefined) | n | n | -5.4 | n | n | n
CCS(=O)(=O)N1CCN(c2ccc([N+](=O)[O-])c(NC(C)c3ccccc3)c2)CC1 (centres undefined) | n | n | n | n | x | x
CCC(C)NS(=O)(=O)c1ccc(NC(=O)c2ccc([N+](=O)[O-])cc2Cl)cc1 (centres undefined) | n | x | -8.86 | n | n | n
CCc1nc2c(OCCn3cccc3)cccn2c1N(C)C(=O)c1ccco1 | x | n | x | x | x | x
SMILES | MIN6 prolif | TAG inh | CHT block | CHT PAM | CHT block conf | HEK293 CHT ctr
CN1c2ccccc2C(O)=C(C(=S)Nc2ccc(F)c(Cl)c2)S1(=O)=O | n | n | -6.4 | n | 48% | n
CC(=O)OCCn1c(C)[n+](CCOC(C)=O)c2cc(Cl)c(Cl)cc21 | n | n | n | n | x | x
N#Cc1nc(Cc2cccc3ccccc23)oc1N1CCOCC1 | n | x | -5.3 | n | 59% | n
Cc1cccc(C(=O)NNC2=C(C(=O)C(F)(F)F)CCC2)c1O | n | n | -7.94 | n | 37.1% | n
CCN(CC)CCCNC(=O)c1cc(-c2ccc(Cl)c(Cl)c2)on1 | n | x | -6.65 | n | 30.7% | n
COc1cc2[nH]c(=O)n3nc(-c4ccccc4)nc3c2cc1OC | n | n | n | n | x | x
CSc1ncccc1C(=O)NCCc1ccc(S(N)(=O)=O)cc1 | n | x | n | n | x | x
Cn1c2c(c(=O)n(C)c1=O)C(C(F)(F)F)(C(F)(F)F)N=C(CCC1CCCCC1)N2 | n | x | n | n | x | x
S=c1nccc(-c2ccc(Cl)cc2)[nH]1 | n | n | n | n | x | x
COc1ccccc1-c1coc2cc(O)cc(O)c2c1=O | n | n | -5.87 | n | 65.5% | n
CSc1ccccc1NC(=O)CN(C)C(=O)c1ccc(NC(=O)c2cccs2)cc1 | n | n | x | x | x | x
